High-throughput results as filed in PubChem BioAssay.
Luciferase inh: Firefly luciferase inhibition profiling of diverse chemical library using quantitative high-throughput screening; purified P. pyralis luciferase, luminescence, biochemical; Potency, µM (titrated, usually from 115 µM), usual class: inhibitors; actives 2.5% (n = 76,000); AID 1347043, 2019; also: nearly all actives have a fitted effect of over 65% in size
Target sequence (P08659 whole entry, looked up): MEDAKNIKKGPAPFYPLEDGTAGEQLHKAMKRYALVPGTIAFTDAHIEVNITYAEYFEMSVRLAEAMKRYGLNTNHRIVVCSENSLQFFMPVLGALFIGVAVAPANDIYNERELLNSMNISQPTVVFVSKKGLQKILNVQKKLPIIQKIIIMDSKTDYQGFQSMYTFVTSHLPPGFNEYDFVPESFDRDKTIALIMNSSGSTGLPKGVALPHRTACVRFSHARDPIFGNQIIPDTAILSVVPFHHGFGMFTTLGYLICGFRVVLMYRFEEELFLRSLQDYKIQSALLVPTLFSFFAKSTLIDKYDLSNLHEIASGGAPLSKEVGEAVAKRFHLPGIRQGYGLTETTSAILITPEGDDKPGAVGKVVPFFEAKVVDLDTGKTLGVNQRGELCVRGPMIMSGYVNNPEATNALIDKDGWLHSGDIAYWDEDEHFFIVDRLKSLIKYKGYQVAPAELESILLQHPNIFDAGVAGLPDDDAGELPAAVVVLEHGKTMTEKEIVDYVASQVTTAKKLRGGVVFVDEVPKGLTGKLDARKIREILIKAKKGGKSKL
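Purified 10nM P. pyralis luciferase with 10uM D-luciferin and 10uM ATP in 50mM Tris acetate pH 7.5, 10mM Mg acetate, 0.01% Tween-20, 0.05% BSA. qHTS titration; luminescence read by CCD imager.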
GPT2 inh: Primary qHTS assay for inhibitors of Glutamate pyruvate transaminase 2 (GPT2). Alanine aminotransferase 2 (Homo sapiens), Q8TD30. Recombinant GPT2, coupled pyruvate oxidase/HRP Amplex Red fluorescence. Potency, µM (titrated, usually from 57.7 µM), inactives show top-dose activity change, negative = inhibition, usual class: inhibitors. actives 0.25% (n = 100,000). AID 1671188, 2021; also: nearly all actives have a fitted effect of over 60% in size
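GPT2 10ng/uL, a-KG 250uM, L-Ala 2mM, HEPES pH7.5 + 0.0001% Tween; 30 min RT. Then Amplex mix (PO/HRP/ThPP), 30 min RT dark, fluorescence. AOA 50uM used as positive control.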
NPR1 antag: Natriuretic polypeptide receptor (hNpr1) antagonism - Primary qHTS. Atrial natriuretic peptide receptor 1 (Homo sapiens), P16066. HEK293 hNpr1 GloSensor cGMP, ANP-stimulated luminescence. Potency, µM (titrated, usually from 46.3 µM), for the others: at the top dose activity change, negative = inhibition, actives largely listed as inhibitors. actives 1.6% (n = 76,000). AID 1347048, 2019; calls by dose curve; also: nearly all actives have a fitted effect of over 60% in size
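HEK293 cells stably expressing human Npr1 and cGMP GloSensor pGS-40F, loaded 2 h with 2% GloSensor reagent, given compound 30 min at room temperature. Luminescence read before and 20 min after 0.1 nM hNppA.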
3T3 cytotox: Cytotoxic Profiling in NIH 3T3 Cell Line of Diverse Libraries Using Quantitative High-Throughput Screening. actives 4.3% (n = 94,000). Potency, µM (series often up to 96.7 µM), inactives show at the top dose activity change, negative = cytotoxicity, most hits filed as inhibitors. NIH 3T3 viability, CellTiter-Glo ATP luminescence, 48-72 h; also: nearly all actives have a fitted effect of over 55% in size
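Viability of NIH 3T3 cells after 48 or 72 hr compound treatment at 37 °C was assessed by CellTiter-Glo, with luminescence imaged following a 10 min room-temperature step.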
HEK cytotox: Cytotoxic Profiling in HEK 293 Cell Line of Diverse Libraries Using Quantitative High-Throughput Screening; HEK 293 viability, ATP luminescence (CellTiter-Glo), 48-72 h; Potency, µM (top dose mostly 115 µM), for inactives: top-dose activity change, negative = cytotoxicity, usual class: inhibitors; AID 1345083, 2018; actives 6.6% (n = 94,000); also: nearly all actives have a fitted effect of over 60% in size
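HEK 293 seeded at 250 cells/well receive compound via pintool. After 48 or 72 hr at 37 degree Celsius, 5% CO2 and 95% humidity, CellTiter-Glo is dispensed and luminescence read following 10 min at room temperature.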
* marks the source's active call; other numbers are inactive results; i = inactive; ? = inconclusive; nt = no result shown; [ ] = another dose, or the depositor's remark. Shown are actives, neighbours in structure and some others; about 10% of the full set was active somewhere. Unless noted, calls follow the shape of the dose curve; as a rule, active = well fitted curve in the direction sought with a large enough effect; inconclusive = small, poorly fitted or top-dose-only effect, or another doubt; inactive = no such curve, though single readings can be large; an effect the other way counts as inactive or inconclusive. % is scaled to controls: 0 for no effect and ±100 for the full control effect; potency is read from the fitted curve at half-maximal effect.

SMILES | Luciferase inh | GPT2 inh | NPR1 antag | 3T3 cytotox | HEK cytotox
CNC(=O)c1cc(-c2cnc(OC)nc2)cc2c1OCCN2Cc1cccnc1 | i | i | -1%[70.6 µM] | ? | 2%[172 µM]
CC(=O)c1cccc(NC(=O)c2cc3c(n2C)CCN(Cc2cccc(F)c2)C3)c1 | ? | 4% | 5% | -28% | ?
CC(C)C[C@@H]1N[C@H](C(=O)NCc2ccccn2)Cc2cn(Cc3ccncc3)c3cccc1c23 | i | ? | -10% | ? | 25µM*
Clc1ccc(-c2cnc([C@@H]3COCCN3Cc3c[nH]c4ccccc34)[nH]2)s1 | i | 0%[88.5 µM] | ? | 79µM* | 71µM*
COc1cccc(-c2ccc(C(=O)N3CCC(C(=O)NCCCc4ccccc4)CC3)cc2)c1 | nt | -4% | nt | ? | ?
Cc1ccc(C(=O)N2CCC(c3n[nH]c(=O)n3-c3ccc(C)cc3)CC2)cc1 | i | i | -20% | ? | 9%
CC(=O)Nc1cc(-c2cn(C)c(=O)n3cc(CN4CC[S+](=O)([O-])CC4)nc23)ccn1 | i | -2%[88.5 µM] | 1%[70.6 µM] | 100µM* | -17%[172 µM]
c1coc(CN2CC(Oc3ccc(-c4noc(-c5ccncc5)n4)cc3)C2)c1 | 4µM* | i | 11µM* | ? | 18µM*
COc1ccc(F)cc1-c1ccc(CN2CCC(NC(=O)Nc3ccc(C)c(F)c3)C2)cc1 (stereo not given) | nt | nt | nt | 16µM* | 25µM*
COc1ccc(C(=O)N[C@@H]2CCC[C@@H]2C(=O)NCCOc2ccccc2OC)cc1 | i | i | 0% | -6% | i
COc1ccccc1-c1cnc(Nc2cncnc2)c2c1CCO2 | i | ? | 1%[70.6 µM] | ? | ?
COc1ccccc1-c1ccc(CN2CCCCC2C(=O)NCc2ccccc2F)cc1 (stereo not given) | nt | nt | nt | ? | 40µM*
COc1ccc(OC)c(S(=O)(=O)N2CCCCCCNC(=O)[C@@H]3CCC[C@@H]32)c1 | i | i | -11% | -7% | -23%
COc1ccc(NC(=O)c2ccc3nc(-c4ccccn4)oc3c2)cc1 | nt | -3% | nt | -39% | 25µM*
O=C(Nc1cccc(F)c1)c1cnc2c(c1)N(C(=O)CCc1ccccc1)CCC2 | i | -14%[88.5 µM] | -17%[70.6 µM] | -20%[138 µM] | ?
CCCCCC(=O)N[C@H]1C[C@@H](Cc2cc(COC(=O)CCCCC)on2)C1(C)C | i | 1%[88.5 µM] | -2%[70.6 µM] | -23%[174 µM] | ?
O=C(NCCc1ccccc1)C1CCN(Cc2ccccc2-c2ccccc2F)CC1 | nt | nt | nt | -21% | ?
Oc1ccccc1-c1cc(-c2cccnc2)c2cncn2c1 | i | -14%[88.5 µM] | -22%[70.6 µM] | ? | 100µM*
O=C(c1ccc2c(c1)OCO2)N1CCc2nc(C3CC3)nc(-c3ccc(Cl)cc3)c2CC1 | i | i | -12% | ? | 28µM*
Cn1cc(-c2cnc3[nH]cc(CC(=O)NCc4cccc(F)c4)c3c2)cn1 | i | -7%[88.5 µM] | -1%[70.6 µM] | 25µM* | ?
Cc1ccccc1C(=O)Nc1ccc([C@H]2OCC(=O)N(Cc3ccncc3)[C@@H]2CO)cc1 | i | i | -13%[70.6 µM] | 1%[174 µM] | -9%[172 µM]
Cc1ccsc1C(=O)N1CCCn2cc(-c3ccccc3)nc21 | i | i | -2% | i | ?
Cc1ccc(CN2CCN(C(=O)CC3CCOCC3)CC2)cc1 | i | i | -2% | 4% | 14%
OC[C@@H]1CNC[C@H]1C1CCN(Cc2ccc(Cl)c(F)c2)CC1 | i | i | 5% | ? | 40µM*
COc1cccc(-c2ccccc2NC(=O)C2CCN(Cc3ccc(F)cc3)CC2)c1 | i | 4% | -26% | 22µM* | 32µM*
SMILES | Luciferase inh | GPT2 inh | NPR1 antag | 3T3 cytotox | HEK cytotox
CCc1ccc(C(=O)N2CCc3[nH]nc(C(=O)N(C)C)c3C2)cc1 | i | i | -4% | -26% | -19%
Cc1ccccc1CN1CCc2c(n(Cc3ccccc3)n(-c3ccccc3)c2=O)C1 | i | -6%[88.5 µM] | -21%[70.6 µM] | 89µM* | 89µM*
C#CCNC(=O)C1CCCCN1Cc1ccc(-c2cccs2)cc1 (stereo not given) | nt | i | nt | ? | ?
O=C(O)CCC(=O)NC[C@H]1Cn2c(-c3ccc(F)cc3)cnc2CO1 | i | 1%[88.5 µM] | 5%[70.6 µM] | i | i
CN1CC(=O)N(CC(=O)N2CCC3(CC2)[C@H](O)C[C@@H]3OCCO)C1=O | i | i | 3% | i | 2%
CNC(=O)C1CCCN1Cc1ccc(-c2cc(C)cc(C)c2)cc1 (stereo not given) | nt | i | nt | ? | ?
O=C(Nc1ccnn1C1CCN(Cc2ccc(-c3ccccc3)cc2)CC1)C1CC1 | i | 2% | ? | 35µM* | ?
COc1ccccc1NC(=O)Nc1cccc(-c2ccc(N3CCCCC3)nn2)c1 | 0.71µM* | -6% | ? | ? | ?
CCCCNC(=O)CC1CCN(c2ccnc(NCC)n2)CC1 | i | i | -3% | ? | ?
Cc1csc(NC(=O)c2cnc3c(c2)N(C(=O)CCc2ccccc2)CCC3)n1 | i | -26%[88.5 µM] | -1%[70.6 µM] | 89µM* | ?
CC1(C)[C@H](Cc2cc(CC3CCCCC3)on2)C[C@@H]1NC(=O)c1ccco1 | i | ? | ? | 71µM* | 25µM*
Cc1cc(CNC(=O)c2ccc(S(N)(=O)=O)cc2)c2[nH]c(C)c(C)c2c1 | i | -24% | 0% | -15% | -1%
COc1cccc(OCc2nc(C(=O)N[C@H]3CCCCNC3=O)co2)c1 | i | -19% | 5% | -11% | -4%
CCOc1cc(C(=O)NC2CCN(c3cc(-c4cccs4)[nH]n3)C2)cc(OCC)c1OCC (stereo not given) | i | -21% | -4% | ? | 45µM*
O=C1N(CCc2ccccc2)CCOC12CCN(Cc1ccc3c(c1)CCO3)CC2 | i | -47%[88.5 µM] | -5%[70.6 µM] | ? | ?
COc1ccc(S(=O)(=O)N[C@H]2C[C@@H](c3nc(-c4ccc(C)cc4)no3)N(C)C2)cc1 | 25µM* | ? | ? | ? | 79µM*
CSc1ccc(-c2cccc(C(=O)NCCN[S+](=O)([O-])c3ccc(C)cc3)c2)cc1 | nt | i | nt | ? | 40µM*
Cc1ccc(Cn2cc(-c3ccncc3)cc2C(=O)NC2CC2)cc1 | 45µM* | ? | -9% | ? | ?
Cc1ccc(C(=O)Nc2ccc3c(N4CCOCC4)ncnc3c2)cc1 | 16µM* | -3% | -17% | ? | ?
COc1ccc2c3c1C(c1ccccc1)N(Cc1ccccc1)CC3=CC(C)(C)CO2 (stereo not given) | nt | nt | nt | -20% | ?
O=C(c1ccccc1F)N1CCC2(CC1)C(=NC1CCCC1)NC(=O)N2c1cccnc1 | nt | i | nt | 35µM* | i
COc1ccc(-c2noc(CCCC(=O)N3CCCC3c3nc(C4CCOCC4)no3)n2)cc1OC (stereo not given) | i | i | 0% | ? | -17%
